D2 antag – HTS Assay for Allosteric Antagonists of the Human D2 Dopamine Receptor: Primary Screen for Antagonists; D(2) dopamine receptor (Homo sapiens), P14416; HEK293 TREx D2 cells, calcium flux, dopamine EC80; inhibition, % at 10 µM; actives 2% (n = 340,000); in the data active means inhibition above about 30%; inactive means below that, where a call was filed
Target sequence (P14416 whole entry, looked up): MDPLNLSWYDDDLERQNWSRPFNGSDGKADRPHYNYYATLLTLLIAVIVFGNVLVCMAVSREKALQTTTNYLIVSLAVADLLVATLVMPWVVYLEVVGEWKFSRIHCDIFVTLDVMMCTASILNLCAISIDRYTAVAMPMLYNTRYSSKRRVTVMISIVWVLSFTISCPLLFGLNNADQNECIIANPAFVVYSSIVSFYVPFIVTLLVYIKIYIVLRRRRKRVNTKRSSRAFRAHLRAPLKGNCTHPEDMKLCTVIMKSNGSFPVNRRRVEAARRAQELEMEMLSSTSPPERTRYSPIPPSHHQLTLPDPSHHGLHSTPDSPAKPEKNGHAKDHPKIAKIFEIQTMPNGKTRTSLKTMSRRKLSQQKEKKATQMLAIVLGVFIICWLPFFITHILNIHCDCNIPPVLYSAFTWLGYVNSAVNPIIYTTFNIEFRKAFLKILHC
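Tetracycline-induced HEK293 T-REx cells expressing D2 force-coupled to calcium signalling were dye-loaded, exposed to compound for 180 s, then challenged with an EC80 of dopamine; calcium flux was followed kinetically for a further 180 s.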
D2 PAM-1 – Beta-Arrestin HTS for Positive Allosteric Modulators of the Human D2 Dopamine Receptor: Potentiators; D(2) dopamine receptor (Homo sapiens), P14416; DiscoveRx D2 beta-arrestin cells, luminescence, 90 min; 100% = 57 uM dopamine signal; potentiation, % (concentration not given with the values); actives 0.23% (n = 360,000); AID 624464, 2012; in the data active means potentiation above about 50%; inconclusive means mostly about 30% to 49%
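D2 cells co-treated with compound plus 50 nM dopamine (EC20) for 90 min at 37 deg C to detect potentiation. Beta-arrestin recruitment was read as enzyme-fragment luminescence after 1 h at ambient temperature. Full response was set by 57 uM dopamine.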
D2 ag-1 – Beta-Arrestin HTS for Positive Allosteric Modulators of the Human D2 Dopamine Receptor: Agonists. D(2) dopamine receptor (Homo sapiens), P14416. DiscoveRx PathHunter D2 beta-arrestin, luminescence, 90 min; 100% = 57 uM dopamine signal. activation, % (test concentration not listed). actives 0.084% (n = 360,000). AID 624465, 2012; in the data active means activation above about 40%; inconclusive means between about 15% and that limit
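Agonist mode: compounds alone added to overnight-plated D2 PathHunter cells for 90 min at 37 C, with 57 uM final dopamine (EC100) defining full response. Beta-arrestin recruitment detected by chemiluminescent reagent, read after 1 h at ambient temperature.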
D2 ag-2 – HTS Assay for Allosteric Agonists of the Human D2 Dopamine Receptor: Primary Screen for Agonists; D(2) dopamine receptor (Homo sapiens), P14416; HEK293 T-REx D2 cells, calcium flux agonist mode; activation, % at 2 µM; actives 0.53% (n = 340,000); AID 485358, 2010;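 active means activation over 3 SD above normal in the single-dose calcium agonist read, cut at about 30% in these data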
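Tetracycline-induced HEK293 Trex cells with D2 receptor force-coupled to calcium signaling, plated overnight at 30 C and loaded with no-wash calcium dye. Calcium flux read kinetically for 180 s after compound addition; responses flag agonists.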
D2 PAM-2 – HTS Assay for Positive Allosteric Modulators of the Human D2 Dopamine Receptor: Primary Screen for Potentiators; HEK293 T-REx D2, calcium flux, EC20 dopamine potentiation; AID 485347, 2010; potentiation, % at 10 µM; actives 0.34% (n = 340,000);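 active means potentiation over 3 SD above the plate norm, cut at about 30% in these data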
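Primary screen. Calcium kinetics in induced HEK293 T-REx D2 cells: compound pre-addition 180 s, EC20 dopamine, 180 s more.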
D3 arrestin ag – qHTS of D3 Dopamine Receptor Agonist: D3 Dopamine Receptor B-arrestin Agonist Confirmatory Assay | actives 4% (n = 2,300) | shares compounds with D2 ag-2 | AID 720506, 2013 | DiscoveRx D3 beta-arrestin cells, luminescence, 90 min | Potency, µM (series often up to 76.9 µM), most hits filed as activators; further: nearly all actives have a fitted effect of over 70% in size
D2 ag-3 – qHTS of D3 Dopamine Receptor Agonist: D2 Dopamine Receptor B-arrestin Agonist Counterscreen. shares compounds with D2 ag-2. DiscoveRx PathHunter D2 beta-arrestin, luminescence, 90 min; response scale: percent relative to full dopamine signal. Potency, µM (doses to about 76.9 µM), actives largely listed as activators. actives 5.9% (n = 2,300). AID 720507, 2013; further: nearly all actives have a fitted effect of over 70% in size
Numbers stand for hits. Most compounds without a hit are left out; they make up all but 2.4% or so of the library. Unless noted, the call rests on the fitted dose curve; in most records, active means well fitted activation curve with a large enough effect; inconclusive means small, poorly fitted or top-dose-only effect; inactive means flat fitted curve, though single readings scatter.

COc1ccc(C2=Nn3c(nnc3-c3ccccn3)SC2)cc1OC was read as D2 antag inactive, D2 PAM-1 inactive, D2 ag-1 inactive, D2 ag-2 inactive and D2 PAM-2 inactive.
`Cc1cc(=O)[nH]c(N2CCN(Cc3ccccc3)CC2)n1` gave D2 antag inactive, D2 PAM-1 inactive, D2 ag-1 inactive, D2 ag-2 40, D2 PAM-2 inactive, D3 arrestin ag inactive and D2 ag-3 inactive.
N#Cc1ccc(CN2CCN(C(=O)CCNS(=O)(=O)c3ccc(F)c(Cl)c3)CC2)cc1 was read as D2 PAM-1 inactive, D2 ag-1 inactive and D2 PAM-2 inactive.
For CCCC(C)NC(=O)Cc1ccc(Br)cc1 (configuration not stated) the results were D2 antag inactive, D2 PAM-1 inactive, D2 ag-1 inactive, D2 ag-2 inactive, D2 PAM-2 inactive, D3 arrestin ag inactive and D2 ag-3 inactive.
COc1cc(OC)cc(-c2c(-c3cccs3)c3cc(-c4ccc(N(C)C)nc4)ccc3n2C)c1 was read as D2 antag inactive, D2 PAM-1 inactive, D2 ag-1 inactive, D2 ag-2 inactive, D2 PAM-2 inactive, D3 arrestin ag inactive and D2 ag-3 inactive.
Screening CC(C)CC(=O)Nc1ccc(S(=O)(=O)N2CCCC2)cc1 returned D2 antag inactive, D2 PAM-1 inactive, D2 ag-1 inactive, D2 ag-2 inactive and D2 PAM-2 inactive.
For O=C(NCCN1CCN(c2ccccc2)CC1)Nc1ccc(Cl)cc1 the results were D2 antag 82, D2 PAM-1 inactive, D2 ag-1 inactive, D2 ag-2 75, D2 PAM-2 inactive, D3 arrestin ag inactive and D2 ag-3 inconclusive.
Screening COc1ccccc1OCCCn1c(=O)oc2ccc(C)cc21 returned D2 antag inactive, D2 PAM-1 inactive, D2 ag-1 inactive, D2 ag-2 inactive and D2 PAM-2 inactive.
`CC(CCc1ccccc1)NCC(O)c1ccc(O)c(C(N)=O)c1` (configuration not stated) gave D2 antag 67, D2 PAM-1 inactive, D2 ag-1 inactive, D2 ag-2 72, D2 PAM-2 inactive, D3 arrestin ag inactive and D2 ag-3 inconclusive.
`COCc1cc(C)nc(OCC(=O)N/N=C/c2ccc(O)cc2)c1C#N` gave D2 antag inactive, D2 PAM-1 inactive, D2 ag-1 inactive, D2 ag-2 50.5, D2 PAM-2 inactive, D3 arrestin ag inactive and D2 ag-3 inactive.
Screening CC(C)Oc1ccc(CNC(=O)c2ccc3nc(Cc4ccccc4)oc3c2)cc1 returned D2 ag-2 inactive.
Screening CC12CCC(=O)N1C(C(=O)NCc1ccccc1F)CS2 (configuration not stated) returned D2 antag inactive, D2 PAM-1 inactive, D2 ag-1 inactive, D2 ag-2 inactive and D2 PAM-2 inactive.
CCCCCCN1CCN(C2CN(Cc3ccc(F)cc3)S(=O)(=O)C2)CC1 (configuration not stated) was read as D2 PAM-1 inactive and D2 ag-1 inactive.
O=C(NCc1cccc(C(F)(F)F)c1)C1CCCN(c2ncccn2)C1 (configuration not stated) was read as D2 antag inactive, D2 PAM-1 inactive, D2 ag-1 inactive, D2 ag-2 66.5, D2 PAM-2 inactive, D3 arrestin ag inactive and D2 ag-3 inactive.
Screening CC(C)N1CCN(Cc2ccsc2)CC1CCO (configuration not stated) returned D2 antag 44.4, D2 PAM-1 inactive, D2 ag-1 inactive, D2 ag-2 44.1, D2 PAM-2 inactive, D3 arrestin ag inactive and D2 ag-3 inactive.
`Cc1noc(/C=C/c2ccco2)c1S(=O)(=O)N1CCC(C(=O)Nc2ccc(F)c(Cl)c2)CC1` gave D2 ag-2 inactive and D2 PAM-2 inactive.
Screening COCCn1nnnc1C(c1ccccc1OC)N1CCN(c2ccccc2F)CC1 (configuration not stated) returned D2 antag inactive, D2 PAM-1 inactive, D2 ag-1 inactive, D2 ag-2 inactive and D2 PAM-2 inactive.
`COc1ccccc1CNC(=O)c1cccc(S(=O)(=O)N(C)c2ccccc2)c1` gave D2 antag inactive, D2 PAM-1 inactive, D2 ag-1 inactive, D2 ag-2 inactive and D2 PAM-2 inactive.
For Cc1ccc(S(=O)(=O)c2cc3ccccc3oc2=O)cc1 the results were D2 antag inactive, D2 PAM-1 inactive, D2 ag-1 inactive, D2 ag-2 inactive and D2 PAM-2 inactive.
Screening CCCCCCCC/C=C\CCCCCCCC(=O)NCCc1ccc(O)c(O)c1 returned D2 antag 56.6, D2 PAM-1 inconclusive, D2 ag-1 100.1, D2 ag-2 38.6, D2 PAM-2 inactive, D3 arrestin ag 3.98µM and D2 ag-3 15.8µM.
For O=C(Cn1c(=O)cnc2ccccc21)NNC(=O)c1ccc(Cl)cc1 the results were D2 PAM-1 inactive, D2 ag-1 inactive, D3 arrestin ag inactive and D2 ag-3 inactive.
`COc1cc(C(=O)OCc2cccc(OC)c2OC)ccc1OCC(=O)N1CCOCC1` gave D2 antag inactive, D2 PAM-1 inactive, D2 ag-1 inactive, D2 ag-2 inactive, D2 PAM-2 inactive, D3 arrestin ag inactive and D2 ag-3 inactive.
CC(O)CNCCOc1ccccc1-c1ccccc1 (configuration not stated) was read as D2 antag 57.8, D2 PAM-1 inactive, D2 ag-1 inactive, D2 ag-2 57.9, D2 PAM-2 inactive, D3 arrestin ag inactive and D2 ag-3 inactive.
For CCN(C(=O)CCN1C(=O)S/C(=C\c2ccccc2)C1=O)C1CCS(=O)(=O)C1 (configuration not stated) the results were D2 antag inactive, D2 PAM-1 inactive, D2 ag-1 inactive, D2 ag-2 inactive and D2 PAM-2 inactive.
Cc1ccc(-n2nc3c(=O)n(CC(=O)NCc4ccccn4)nc(C)c3c2C)cc1 was read as D2 antag inactive, D2 PAM-1 inactive, D2 ag-1 inactive, D2 ag-2 52, D2 PAM-2 inactive, D3 arrestin ag inactive and D2 ag-3 inactive.
Screening O=C(CCN1CCN(c2ccccc2)CC1)Nc1nccs1 returned D2 antag 93, D2 PAM-1 inactive, D2 ag-1 inactive, D2 ag-2 71, D2 PAM-2 inactive, D3 arrestin ag inactive and D2 ag-3 inactive.
